We go through 17 compounds from PubChem BioAssay (Tox21).

Where “and” joins values, the source holds several entries; their conditions need not be identical. Equal values may be shown once. Results filed as inconclusive are left out. A structure can be active in one record and inactive in another. Calls of active or inactive are those of the source. Unless noted, the call rests on the fitted dose curve; in most records, active means well fitted curve in the direction sought with a large enough effect in the repeat runs; inconclusive means weak or mixed curves; inactive means no such curve, though single readings can be large; an effect the other way counts as inactive or inconclusive.

The nature of assay [1]: qHTS assay to identify small molecule agonists of the vitamin D receptor (VDR) signaling pathway - cell viability counter screen (AID 743224). Further: nearly all actives have a fitted effect of over 50% in size. Further: potency means the concentration at half of the fitted maximal effect. On activity change, negative = cytotoxicity: on the % scale 0 is the no-effect control and ±100 the full control effect. The method in brief:
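VDR-bla cells were preincubated 4 h at 37C/5% CO2, then exposed to compounds for 16 h. After the 2 h room-temperature bla FRET read, CellTiter-Glo was added to the same wells and luminescence read after 30 min.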

Assay [2] is described as follows: qHTS assay to identify small molecule agonists of the NFkB signaling pathway - cell viability counter screen (AID 1159515; calls by dose curve; further: nearly all actives have a fitted effect of over 55% in size; further: potency means the concentration at half of the fitted maximal effect). In a few lines:
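NFkB-bla ME-180 cells, 2,000/well, were plated overnight at 37 C, 5% CO2, then exposed to compounds in DMSO for 5 hr. After the bla FRET read, CellTiter-Glo was added to the same wells; luminescence was read after 30 min at room temperature.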

Assay [3] is described as follows: qHTS assay to identify small molecule antagonists of the retinoid-related orphan receptor gamma (ROR-gamma) signaling pathway - cell viability counter screen (AID 1159520). Further: nearly all actives have a fitted effect of over 50% in size. Further: potency means the concentration at half of the fitted maximal effect. In a few lines:
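Tet-on ROR gamma CHO cells (1,000/well) were plated 4 hr, given compounds in DMSO for 2 hr at 37 C, then induced with 1 uM final doxycycline for 16 hr. Viability was read as ATP by CellTiter-Glo luminescence after 30 min.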

Assay [4] in a line: qHTS assay to identify small molecule agonists of the AP-1 signaling pathway - cell viability counter screen (AID 1159525; calls by dose curve; further: nearly all actives have a fitted effect of over 55% in size; further: potency means the concentration at half of the fitted maximal effect). The method in brief: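 ME-180 AP-1-bla, 2500 cells/well, Opti-MEM + 0.5% dialyzed FBS; overnight 37 °C; cpd 15-pt titration, 5 h 37 °C; CellTiter-Glo 30 min RT; luminescence read; normalised to TOAB and DMSO controls.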
Assay [5] in a line: qHTS assay to identify small molecule agonists of the AP-1 signaling pathway (AID 1159526; calls by dose curve; further: on the % scale 0 is the no-effect control and ±100 the full control effect).
In assay [6] the target is Retinoic acid receptor RXR-alpha (Homo sapiens) (UniProt P19793). The assay is described as follows: qHTS assay to identify small molecule agonists of the RXR signaling pathway (AID 1159527; calls by dose curve; further: on the % scale 0 is the no-effect control and ±100 the full control effect; nearly all actives have a fitted effect of over 35% in size). In a few lines: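 Compounds in DMSO were added to RXR-alpha-UAS-bla HEK 293T cells kept in 2% charcoal-stripped serum, and incubated 16 hr at 37 C with 5% CO2. Reporter signal came from a 2 hr B/G FRET substrate step.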
Retinoic acid receptor RXR-alpha (Homo sapiens), sequence (P19793 whole entry, looked up): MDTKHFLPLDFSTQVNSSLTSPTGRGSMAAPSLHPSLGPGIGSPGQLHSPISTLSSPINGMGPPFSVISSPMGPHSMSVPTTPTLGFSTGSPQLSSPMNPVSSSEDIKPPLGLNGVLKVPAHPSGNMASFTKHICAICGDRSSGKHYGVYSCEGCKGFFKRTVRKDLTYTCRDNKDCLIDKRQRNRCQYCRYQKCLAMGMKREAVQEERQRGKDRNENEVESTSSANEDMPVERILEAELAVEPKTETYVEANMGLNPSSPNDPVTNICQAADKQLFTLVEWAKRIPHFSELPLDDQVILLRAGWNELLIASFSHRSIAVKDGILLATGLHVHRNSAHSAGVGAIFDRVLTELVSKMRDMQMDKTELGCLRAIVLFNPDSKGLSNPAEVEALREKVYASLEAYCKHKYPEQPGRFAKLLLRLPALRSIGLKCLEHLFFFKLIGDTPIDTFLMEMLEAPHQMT

Assay [7] can be described thus: qHTS assay to identify small molecule agonists of the RXR signaling pathway - cell viability counter screen (AID 1159529). Further: nearly all actives have a fitted effect of over 50% in size. Further: potency means the concentration at half of the fitted maximal effect. On activity change, negative = cytotoxicity: on the % scale 0 is the no-effect control and ±100 the full control effect. In a few lines: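 Counter screen: CellTiter-Glo luminescence. Cells: RXR-alpha-UAS-bla HEK 293T. Medium: 2% charcoal-stripped FBS. Treatment: 16 h, 37 C. Reagent incubation: 30 min, RT.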
Assay [8] in a line: qHTS assay to identify small molecule antagonists of the retinoid acid receptor (RAR) signaling pathway - cell viability counter screen (AID 1159551). Further: nearly all actives have a fitted effect of over 35% in size. Further: potency means the concentration at half of the fitted maximal effect. In a few lines: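 C3RL4 cells were seeded overnight at 37 C, then treated with compounds plus 1 uM (final) retinol for 6 h at 37 C. Viability was read as ATP by CellTiter-Glo luminescence after 30 min at room temperature.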
The nature of assay [9]: qHTS assay to identify small molecule antagonists of the retinoic acid receptor (RAR) signaling pathway (AID 1159552; further: nearly all actives have a fitted effect of over 50% in size; further: potency means the concentration at half of the fitted maximal effect). In a few lines:
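Antagonism of retinol-induced RARE reporter activity was measured in C3RL4 cells. Exposure to compounds and 1 uM final retinol lasted 6 hr at 37 C, with luminescence as endpoint.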

A short description of assay [10]: qHTS assay to identify small molecule agonists of the retinoic acid receptor (RAR) signaling pathway (AID 1159553). Further: on the % scale 0 is the no-effect control and ±100 the full control effect. Particulars: C3RL4 RARE luciferase reporter, agonist, 6 h; activation: at 73.3 µM (top of the series) unless noted. In a few lines:
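C3RL4 cells carrying a RARE luciferase reporter were plated overnight at 37 C, then exposed to compounds in DMSO for 6 hr at 37 C and 5% CO2. Luminescence was read 30 min after luciferase reagent addition at room temperature.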

A short description of assay [11]: qHTS assay to identify small molecule antagonists of the vitamin D receptor (VDR) signaling pathway - cell viability counter screen (AID 743225). Further: nearly all actives have a fitted effect of over 50% in size. Further: potency means the concentration at half of the fitted maximal effect. In a few lines:
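Same-well multiplex: following 16 h treatment of HEK 293T cells carrying a UAS-driven beta-lactamase reporter with compound and agonist (3 nM final), and a 2 h FRET substrate step, CellTiter-Glo was added and luminescence read after 30 min.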

A short description of assay [12]: qHTS assay to identify small molecule agonists of the endoplasmic reticulum stress response signaling pathway - cell viability counter screen (AID 1159517; calls by dose curve; further: nearly all actives have a fitted effect of over 50% in size; further: potency means the concentration at half of the fitted maximal effect). The method in brief:
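Luminescence readout: CellTiter-Glo, 30 min RT, same wells as the ESRE-bla reporter read. HeLa ESRE-bla, 1,500 cells/well, o/n 37 C; cpd 5 hr 37 C/5% CO2.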

The target in assay [13] is Nuclear receptor ROR-gamma (Homo sapiens) (UniProt P51449). Put plainly: qHTS assay to identify small molecule antagonists of the retinoid-related orphan receptor gamma (ROR-gamma) signaling pathway (AID 1159521; further: nearly all actives have a fitted effect of over 50% in size; further: potency means the concentration at half of the fitted maximal effect). In a few lines:
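Inducible-expression reporter assay: doxycycline (1 uM final) switched on RORγ in CHO cells bearing a ROR response element-luciferase construct, with test compounds present from 2 h beforehand. Decreased luminescence after 16 h defined antagonist activity.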

As to `OC/C=C/CO`, the Potency result in [1], in assay [2], in [3], in assay [4], in assay [5] and in [6] was “inactive” throughout. Also, the Potency result in assay [7], in [8], in assay [9] and in [10] was “inactive” each time.

Turning to `O=C1c2ccccc2C(=O)N1SC1CCCCC1`, the Potency in assay [1] is 54.9 µM (active); in assay [11] it was 48.9 µM (active); in assay [12], 43.6 µM (active); in [3], 48.5 µM (active) and 54.5 µM (active); in [7], 48.9 µM (active) and 49 µM (active). The Potency entry in assay [2] and in assay [8] was “inactive” in each case.

As for `C[C@@H](O)[C@H](N)C(=O)O`, the Potency result in assay [1], in assay [11], in [2], in assay [12] and in assay [10] was “inactive” in each case. In [13], the activity change, negative = inhibition is 1.16% [at 19 µM] (inactive). Also, in [4], the viability change, negative = cytotoxic was 3.86% [at 15.8 µM] (inactive). Also, the activation in [5] was -7.74% [at 15.8 µM] (inactive); in [6], 0.146% [at 15.8 µM] (inactive). Besides, the activity change, negative = cytotoxicity in assay [7] is 1.63% [at 15.8 µM] (inactive); in assay [8] it was -1.86% [at 19 µM] (inactive). Also, the activity, negative = inhibition in [9] was 42.8% [at 19 µM] (inactive).

Take `O=C(O)Cc1ccc2c(c1)C(=O)c1ccccc1CO2`: the Potency entry in assay [1], in [11], in assay [2], in assay [12], in assay [3] and in assay [13] was “inactive” throughout. Also, the Potency result in [4], in assay [5], in assay [8] and in assay [9] was “inactive” in each case.

Take `C#CC1(O)CC[C@H]2[C@@H]3CCC4=CCCC[C@@H]4[C@H]3CC[C@@]21C` (stereo partly drawn): the Potency in assay [2] is 13.4 µM (active); in [12] it was 49 µM (active) and 10.7 µM (active); in assay [3], 61.1 µM (active) and 26.6 µM (active); in [13], 43.3 µM (active) and 23.7 µM (active); in [4], 43.6 µM (active) and 15.1 µM (active); in assay [7], 24.5 µM (active) and 21.3 µM (active). The Potency in assay [8] is 54.5 µM (active) and 26.6 µM (active); in [9] it was 48.6 µM (active) and 23.7 µM (active). In assay [10], the Potency result is “inactive”.

Regarding `CCOC(=O)NNc1ccc(N(CC)CC(C)O)nn1` (stereo not drawn), the Potency entry in assay [1], in [2], in [12], in assay [13], in [4] and in assay [5] was “inactive” each time. In addition, the Potency entry in [7], in assay [8], in assay [9] and in assay [10] was “inactive” each time.

In the case of `O=C(/C=C/c1ccccc1)OC/C=C/c1ccccc1`, the Potency result in assay [1], in assay [11], in [2], in assay [13], in assay [4] and in assay [5] was “inactive” throughout. Moreover, the Potency entry in assay [7], in [8] and in assay [9] was “inactive” each time.

Turning to `Cc1nc(-c2ccc(Cl)cc2)oc1COC(C)(C)C(=O)O`, the Potency entry in assay [1], in assay [11], in assay [2], in assay [3], in assay [13] and in assay [4] was “inactive” each time. The Potency result in [5], in assay [6], in [7] and in [8] was “inactive” each time.

For the compound `Cc1cc(=O)oc2cc(O)cc(O)c12`, the Potency entry in assay [1], in assay [11], in assay [2], in assay [3], in [4] and in assay [5] was “inactive” throughout. For the same compound, the Potency result in [7] and in assay [10] was “inactive” throughout.

As for `COc1cccc2c1C(=O)c1c(O)c3c(c(O)c1C2=O)C[C@@](O)(C(C)=O)C[C@@H]3O[C@H]1C[C@H](N)[C@H](O)[C@H](C)O1`, the Potency entry in assay [11], in [2], in assay [4] and in assay [8] was “inactive” throughout. The Potency was 13.8 µM (active) and 15 µM (active) in assay [3]; 30.8 µM (active) and inactive in assay [13].

On to `C=Cc1ccccc1C=C`, for which the Potency entry in [1], in [2], in assay [12], in assay [3], in assay [4] and in [5] was “inactive” in each case. Besides, the Potency result in assay [7], in assay [8], in assay [9] and in assay [10] was “inactive” each time.

In the case of `CCCCCCCCCCC[C@@H](C[C@@H]1OC(=O)[C@H]1CCCCCC)OC(=O)[C@H](CC(C)C)NC=O`, the Potency entry in assay [2], in assay [12], in assay [4], in assay [5], in [6] and in [8] was “inactive” in each case. Besides, the Potency entry in assay [9] and in assay [10] was “inactive” throughout. The Potency in assay [3] was 11.9 µM (active).

Take `CCCCCCCCCCCCCCCC[N+](C)(C)CC`: the Potency was 21.9 µM (active) in assay [1]; 13.8 µM (active) and 23.9 µM (active) in [11]; 21.3 µM (active) in assay [2]; 24.6 µM (active) in [12]; 61.3 µM (active) and 23.7 µM (active) in assay [3]; 17.3 µM (active) and 2.98 µM (active) in assay [13]. In addition, the Potency in assay [7] is 8.74 µM (active) and 10.7 µM (active); in assay [8], 61.3 µM (active).

As to `O=C1CCCCCCCCCCCCCCCO1`, the Potency entry in assay [11], in [2], in assay [3], in [4], in assay [5] and in [6] was “inactive” throughout. The Potency entry in assay [7], in assay [8] and in assay [9] was “inactive” in each case.

Turning to `CCOC(=O)Cn1cccc1-c1nc(-c2ccc(OC)cc2)c(-c2ccc(OC)cc2)s1`, the Potency result in assay [1], in assay [2], in assay [12], in assay [4], in [5] and in assay [7] was “inactive” each time. Also, the Potency result in assay [8], in assay [9] and in [10] was “inactive” each time.

In the case of `Cc1ccc(C(C)C)cc2c(C)ccc1-2`, the Potency result in [11], in assay [2], in assay [12], in assay [4], in assay [5] and in assay [7] was “inactive” throughout. The Potency result in assay [8], in assay [9] and in [10] was “inactive” throughout.

As to `Fc1ccc(C(c2ccc(F)cc2)N2CCNCC2)cc1`, the Potency in assay [1] is 26.6 µM (active); in [11] it was 16.9 µM (active). In addition, the Potency result in assay [2], in assay [3], in assay [13], in assay [4], in assay [5] and in assay [8] was “inactive” throughout.
